Experimental data reported in paper PMC11006913.

Tests used:
Assay in all cases: PBM; 200 nM protein, PBS
Conditions in all cases: dsDNA, one strand shown
[1] = biological target: HOXB4 (Homo sapiens, UniProt P17483 148-234)
[2] = biological target: HOXA4 (Homo sapiens, UniProt Q00056 201-287, W262R)
[3] = biological target: HOXA4 (Homo sapiens, UniProt Q00056 201-287, R217L)
[4] = biological target: HOXB4 (Homo sapiens, UniProt P17483 148-234, V174I)
[5] = biological target: HOXA4 (Homo sapiens, UniProt Q00056 201-287)
[6] = biological target: HOXA4 (Homo sapiens, UniProt Q00056 201-287, W262F)
[7] = biological target: HOXA2 (Homo sapiens, UniProt O43364 129-215, R185T)
[8] = biological target: ALX1 (Homo sapiens, UniProt Q15699 118-204, L144V)
[9] = biological target: HOXA2 (Homo sapiens, UniProt O43364 129-215, R185K)
[10] = biological target: ALX1 (Homo sapiens, UniProt Q15699 118-204, L144R)
[11] = biological target: VAX1 (Homo sapiens, UniProt Q5SQQ9 86-172)
[12] = biological target: VAX1 (Homo sapiens, UniProt Q5SQQ9 86-172, T142I)
[13] = biological target: HOXA2 (Homo sapiens, UniProt O43364 129-215, Y150S)
[14] = biological target: ALX1 (Homo sapiens, UniProt Q15699 118-204)
[15] = biological target: HOXA2 (Homo sapiens, UniProt O43364 129-215)
[16] = biological target: VAX1 (Homo sapiens, UniProt Q5SQQ9 86-172, K157R)
[17] = biological target: HOXB6 (Homo sapiens, UniProt P17509 132-218, K202E)
[18] = biological target: ALX3 (Homo sapiens, UniProt O95076 139-225, N203Q)
[19] = biological target: ALX3 (Homo sapiens, UniProt O95076 139-225)
[20] = biological target: ALX3 (Homo sapiens, UniProt O95076 139-225, L168Q)
[21] = biological target: ALX3 (Homo sapiens, UniProt O95076 139-225, L168V)
[22] = biological target: ALX3 (Homo sapiens, UniProt O95076 139-225, N203S)
[23] = biological target: HOXB6 (Homo sapiens, UniProt P17509 132-218)
[24] = biological target: HOXA7 (Homo sapiens, UniProt P31268 116-202)
[25] = biological target: HOXA7 (Homo sapiens, UniProt P31268 116-202, W177C)
[26] = biological target: PRRX1 (Homo sapiens, UniProt P54821 80-166, F113S)
[27] = biological target: PRRX1 (Homo sapiens, UniProt P54821 80-166)
Sequence of PRRX1 (Homo sapiens, UniProt P54821 80-166) (P54821 80-166): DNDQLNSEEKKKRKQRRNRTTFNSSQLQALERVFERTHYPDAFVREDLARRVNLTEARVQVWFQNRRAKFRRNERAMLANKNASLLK

Sequence of HOXA4 (Homo sapiens, UniProt Q00056 201-287, W262R) (Q00056 201-287 W262R): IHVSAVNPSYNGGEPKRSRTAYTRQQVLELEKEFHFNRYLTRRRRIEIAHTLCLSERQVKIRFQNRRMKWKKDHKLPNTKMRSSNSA
Sequence of HOXB4 (Homo sapiens, UniProt P17483 148-234, V174I) (P17483 148-234 V174I): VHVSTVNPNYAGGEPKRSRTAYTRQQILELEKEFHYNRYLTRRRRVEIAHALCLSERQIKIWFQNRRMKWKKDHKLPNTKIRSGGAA
Sequence of HOXA4 (Homo sapiens, UniProt Q00056 201-287) (Q00056 201-287): as the sequence (Q00056 201-287 W262R) above, with R62W counted along it
Sequence of HOXA4 (Homo sapiens, UniProt Q00056 201-287, R217L) (Q00056 201-287 R217L): as the sequence (Q00056 201-287 W262R) above, with R17L, R62W counted along it
Sequence of HOXB4 (Homo sapiens, UniProt P17483 148-234) (P17483 148-234): as the sequence (P17483 148-234 V174I) above, with I27V counted along it
Sequence of HOXA4 (Homo sapiens, UniProt Q00056 201-287, W262F) (Q00056 201-287 W262F): as the sequence (Q00056 201-287 W262R) above, with R62F counted along it
Sequence of HOXA7 (Homo sapiens, UniProt P31268 116-202) (P31268 116-202): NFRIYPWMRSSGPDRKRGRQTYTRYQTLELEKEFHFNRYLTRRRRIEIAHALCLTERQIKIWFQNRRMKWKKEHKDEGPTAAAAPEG
Sequence of HOXB6 (Homo sapiens, UniProt P17509 132-218) (P17509 132-218): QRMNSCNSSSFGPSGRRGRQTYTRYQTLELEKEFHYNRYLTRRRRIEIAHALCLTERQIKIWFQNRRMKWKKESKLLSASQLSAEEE
Sequence of HOXA2 (Homo sapiens, UniProt O43364 129-215) (O43364 129-215): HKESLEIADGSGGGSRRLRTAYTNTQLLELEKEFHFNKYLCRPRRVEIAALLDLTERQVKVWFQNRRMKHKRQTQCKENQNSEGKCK
Sequence of HOXA2 (Homo sapiens, UniProt O43364 129-215, R185K) (O43364 129-215 R185K): as the sequence (O43364 129-215) above, with R57K counted along it
Sequence of ALX3 (Homo sapiens, UniProt O95076 139-225, N203S) (O95076 139-225 N203S): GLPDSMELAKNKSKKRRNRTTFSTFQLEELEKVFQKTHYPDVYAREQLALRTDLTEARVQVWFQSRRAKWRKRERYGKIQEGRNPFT
Sequence of HOXB6 (Homo sapiens, UniProt P17509 132-218, K202E) (P17509 132-218 K202E): as the sequence (P17509 132-218) above, with K71E counted along it
Sequence of ALX3 (Homo sapiens, UniProt O95076 139-225) (O95076 139-225): as the sequence (O95076 139-225 N203S) above, with S65N counted along it
Sequence of ALX1 (Homo sapiens, UniProt Q15699 118-204, L144R) (Q15699 118-204 L144R): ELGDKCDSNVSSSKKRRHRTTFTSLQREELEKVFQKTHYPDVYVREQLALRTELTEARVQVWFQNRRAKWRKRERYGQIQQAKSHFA
Sequence of HOXA2 (Homo sapiens, UniProt O43364 129-215, R185T) (O43364 129-215 R185T): as the sequence (O43364 129-215) above, with R57T counted along it
Sequence of ALX3 (Homo sapiens, UniProt O95076 139-225, L168V) (O95076 139-225 L168V): as the sequence (O95076 139-225 N203S) above, with L30V, S65N counted along it
Sequence of HOXA7 (Homo sapiens, UniProt P31268 116-202, W177C) (P31268 116-202 W177C): as the sequence (P31268 116-202) above, with W62C counted along it
Sequence of ALX1 (Homo sapiens, UniProt Q15699 118-204) (Q15699 118-204): as the sequence (Q15699 118-204 L144R) above, with R27L counted along it
Sequence of HOXA2 (Homo sapiens, UniProt O43364 129-215, Y150S) (O43364 129-215 Y150S): as the sequence (O43364 129-215) above, with Y22S counted along it
Sequence of PRRX1 (Homo sapiens, UniProt P54821 80-166, F113S) (P54821 80-166 F113S): as the sequence (P54821 80-166) above, with F34S counted along it
Sequence of ALX3 (Homo sapiens, UniProt O95076 139-225, N203Q) (O95076 139-225 N203Q): as the sequence (O95076 139-225 N203S) above, with S65Q counted along it
Sequence of VAX1 (Homo sapiens, UniProt Q5SQQ9 86-172, T142I) (Q5SQQ9 86-172 T142I): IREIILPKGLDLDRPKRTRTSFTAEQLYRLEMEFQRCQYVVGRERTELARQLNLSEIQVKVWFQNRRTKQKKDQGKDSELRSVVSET
Sequence of ALX1 (Homo sapiens, UniProt Q15699 118-204, L144V) (Q15699 118-204 L144V): as the sequence (Q15699 118-204 L144R) above, with R27V counted along it
Sequence of VAX1 (Homo sapiens, UniProt Q5SQQ9 86-172, K157R) (Q5SQQ9 86-172 K157R): as the sequence (Q5SQQ9 86-172 T142I) above, with I57T, K72R counted along it
Sequence of VAX1 (Homo sapiens, UniProt Q5SQQ9 86-172) (Q5SQQ9 86-172): as the sequence (Q5SQQ9 86-172 T142I) above, with I57T counted along it
Sequence of ALX3 (Homo sapiens, UniProt O95076 139-225, L168Q) (O95076 139-225 L168Q): as the sequence (O95076 139-225 N203S) above, with L30Q, S65N counted along it

## ATCATTAC
[1]
  binding signal: 13.1 upbm affinity estimate (log intensity, higher = more binding, comparable within an allelic series)
[2]
  binding signal: 10.4 upbm affinity estimate (log intensity, higher = more binding, comparable within an allelic series)
[3]
  binding signal: 12 upbm affinity estimate (log intensity, higher = more binding, comparable within an allelic series)
[4]
  binding signal: 13.8 upbm affinity estimate (log intensity, higher = more binding, comparable within an allelic series)
[5]
  binding signal: 13.6 upbm affinity estimate (log intensity, higher = more binding, comparable within an allelic series)
[6]
  binding signal: 11.2 upbm affinity estimate (log intensity, higher = more binding, comparable within an allelic series)

## TTAATGAA
[1]
  binding signal: 13 upbm affinity estimate (log intensity, higher = more binding, comparable within an allelic series)
[2]
  binding signal: 10.7 upbm affinity estimate (log intensity, higher = more binding, comparable within an allelic series)
[7]
  binding signal: 12 upbm affinity estimate (log intensity, higher = more binding, comparable within an allelic series)
[3]
  binding signal: 12.2 upbm affinity estimate (log intensity, higher = more binding, comparable within an allelic series)
[4]
  binding signal: 13.7 upbm affinity estimate (log intensity, higher = more binding, comparable within an allelic series)
[8]
  binding signal: 11 upbm affinity estimate (log intensity, higher = more binding, comparable within an allelic series)
[9]
  binding signal: 12.9 upbm affinity estimate (log intensity, higher = more binding, comparable within an allelic series)
[10]
  binding signal: 10.7 upbm affinity estimate (log intensity, higher = more binding, comparable within an allelic series)
[5]
  binding signal: 13.8 upbm affinity estimate (log intensity, higher = more binding, comparable within an allelic series)
[11]
  binding signal: 12.7 upbm affinity estimate (log intensity, higher = more binding, comparable within an allelic series)
[12]
  binding signal: 12.4 upbm affinity estimate (log intensity, higher = more binding, comparable within an allelic series)
[13]
  binding signal: 10.8 upbm affinity estimate (log intensity, higher = more binding, comparable within an allelic series)
[14]
  binding signal: 11.5 upbm affinity estimate (log intensity, higher = more binding, comparable within an allelic series)
[6]
  binding signal: 11.8 upbm affinity estimate (log intensity, higher = more binding, comparable within an allelic series)
[15]
  binding signal: 12.1 upbm affinity estimate (log intensity, higher = more binding, comparable within an allelic series)
[16]
  binding signal: 12.4 upbm affinity estimate (log intensity, higher = more binding, comparable within an allelic series)

## CCAGGCAG
[1]
  binding signal: 7.62 upbm affinity estimate (log intensity, higher = more binding, comparable within an allelic series)
[2]
  binding signal: 9.9 upbm affinity estimate (log intensity, higher = more binding, comparable within an allelic series)
[17]
  binding signal: 9.02 upbm affinity estimate (log intensity, higher = more binding, comparable within an allelic series)
[3]
  binding signal: 9.88 upbm affinity estimate (log intensity, higher = more binding, comparable within an allelic series)
[4]
  binding signal: 7.62 upbm affinity estimate (log intensity, higher = more binding, comparable within an allelic series)
[18]
  binding signal: 7.78 upbm affinity estimate (log intensity, higher = more binding, comparable within an allelic series)
[5]
  binding signal: 9.85 upbm affinity estimate (log intensity, higher = more binding, comparable within an allelic series)
[19]
  binding signal: 7.65 upbm affinity estimate (log intensity, higher = more binding, comparable within an allelic series)
[20]
  binding signal: 7.7 upbm affinity estimate (log intensity, higher = more binding, comparable within an allelic series)
[21]
  binding signal: 7.82 upbm affinity estimate (log intensity, higher = more binding, comparable within an allelic series)
[6]
  binding signal: 9.95 upbm affinity estimate (log intensity, higher = more binding, comparable within an allelic series)
[22]
  binding signal: 7.76 upbm affinity estimate (log intensity, higher = more binding, comparable within an allelic series)
[23]
  binding signal: 9.1 upbm affinity estimate (log intensity, higher = more binding, comparable within an allelic series)

## CGGTCACG
[1]
  binding signal: 7.89 upbm affinity estimate (log intensity, higher = more binding, comparable within an allelic series)
[4]
  binding signal: 7.75 upbm affinity estimate (log intensity, higher = more binding, comparable within an allelic series)

## CCTGATTA
[1]
  binding signal: 11.8 upbm affinity estimate (log intensity, higher = more binding, comparable within an allelic series)
[4]
  binding signal: 12.4 upbm affinity estimate (log intensity, higher = more binding, comparable within an allelic series)

## CGGCAGAG
[1]
  binding signal: 7.39 upbm affinity estimate (log intensity, higher = more binding, comparable within an allelic series)
[24]
  binding signal: 8.53 upbm affinity estimate (log intensity, higher = more binding, comparable within an allelic series)
[4]
  binding signal: 7.51 upbm affinity estimate (log intensity, higher = more binding, comparable within an allelic series)
[25]
  binding signal: 8.39 upbm affinity estimate (log intensity, higher = more binding, comparable within an allelic series)

## CGTCGTTA
[1]
  binding signal: 10.9 upbm affinity estimate (log intensity, higher = more binding, comparable within an allelic series)
[4]
  binding signal: 11 upbm affinity estimate (log intensity, higher = more binding, comparable within an allelic series)

## GACCGTGC
[1]
  binding signal: 7.54 upbm affinity estimate (log intensity, higher = more binding, comparable within an allelic series)
[26]
  binding signal: 9.27 upbm affinity estimate (log intensity, higher = more binding, comparable within an allelic series)
[4]
  binding signal: 7.53 upbm affinity estimate (log intensity, higher = more binding, comparable within an allelic series)
[27]
  binding signal: 9.23 upbm affinity estimate (log intensity, higher = more binding, comparable within an allelic series)

## CCGACGGA
[1]
  binding signal: 7.67 upbm affinity estimate (log intensity, higher = more binding, comparable within an allelic series)
[4]
  binding signal: 7.56 upbm affinity estimate (log intensity, higher = more binding, comparable within an allelic series)
